# NPC1 prom act = NPC1 promoter activation. Huh7 NPC1 promoter luciferase reporter, 24 h. Potency, µM (highest dose often 9.22 µM), without a hit: at the top dose activation, hits mostly activators. hit rate 2.4% among 320,000. AID 485313; note: % of control where 0% means no effect; nearly all actives have a fitted effect of over 60% in size
#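 Huh7 reporter cells (NPC1 promoter driving luciferase) are dosed with compound for 24 h at 37 °C, 5% CO2; luciferase detection reagent is then added and luminescence measured after 10 min at ambient temperature.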
# SMN2 splice enh = enhancers of SMN2 splice variant expression. HEK293 SMN2-luciferase splicing reporter, luminescence, 30-36 h. Potency, µM (doses to about 46.1 µM), without a hit: at the highest dose activity change, positive = activation, actives largely listed as activators. hit rate 2.8% among 210,000; note: % of control where 0% means no effect; nearly all actives have a fitted effect of over 55% in size
#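 HEK293 cells carry an SMN2 minigene-luciferase reporter in which exon 7 inclusion puts luciferase in frame. Cells were seeded at 2000 cells/well, attached for 10-12 hours, then exposed to compounds for 30-36 hours at 37C before ONE-Glo luminescence.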
# Rab9 promoter act = activators of Rab9 promoter. Huh7 Rab9 promoter-luciferase reporter, luminescence, 24 h. Potency, µM (series often up to 9.22 µM), inactives show at the highest dose activation, negative = inhibition, most hits filed as activators. hit rate 2.8% among 320,000. AID 485297; note: % of control where 0% means no effect; nearly all actives have a fitted effect of over 60% in size
#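 Promoter activation is measured as luciferase luminescence in Huh7 cells stably transfected with a Rab9 promoter–luciferase construct, following 24 h compound exposure at 37 °C and 10 min reagent incubation at ambient temperature.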
# FLuc counter = counter-screen for miR-21 project: firefly luciferase inhibitors or activators; P08659; purified FLuc, Km substrates, luminescence inhibition; Potency, µM (top dose mostly 57.5 µM), inactives show at the top dose activity change, negative = inhibition, hits mostly inhibitors; hit rate 6.9% among 360,000; AID 588342;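 note: plate controls were vehicle for no effect and reference inhibitor for full effect; nearly all actives have a fitted effect of over 55% in size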
# Target sequence (P08659 whole entry, looked up): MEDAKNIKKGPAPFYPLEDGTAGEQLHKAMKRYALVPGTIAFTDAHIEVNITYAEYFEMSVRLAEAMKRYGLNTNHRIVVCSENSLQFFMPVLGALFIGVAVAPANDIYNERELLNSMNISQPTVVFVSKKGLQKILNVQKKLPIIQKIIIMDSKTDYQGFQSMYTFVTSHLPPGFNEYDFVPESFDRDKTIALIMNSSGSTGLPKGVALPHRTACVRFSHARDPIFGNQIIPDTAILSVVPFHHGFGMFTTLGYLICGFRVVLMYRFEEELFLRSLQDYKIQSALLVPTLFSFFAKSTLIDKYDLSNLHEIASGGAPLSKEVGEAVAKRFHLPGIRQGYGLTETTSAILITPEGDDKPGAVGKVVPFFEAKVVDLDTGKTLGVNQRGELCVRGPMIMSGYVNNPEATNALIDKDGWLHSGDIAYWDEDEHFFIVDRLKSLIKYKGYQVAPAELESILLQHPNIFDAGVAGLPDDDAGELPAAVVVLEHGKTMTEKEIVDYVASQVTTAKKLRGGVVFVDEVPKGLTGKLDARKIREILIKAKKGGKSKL
#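 Purified P. pyralis luciferase, 10 nM final, with Km-level 10 uM D-luciferin and 10 uM ATP in 50 mM Tris acetate pH 7.5, 10 mM Mg acetate, 0.01% Tween-20, 0.05% BSA; 6-point qHTS titration about 60 µM downward; luminescence read.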
# ELG1 repair inh = blocks ELG1-dependent DNA repair in HEK293T cells. HEK293T ELG1-luciferase reporter, luminescence, 16 h; DNA damage induced by 5-fluorouridine. Potency, µM (top dose mostly 46.1 µM), inactives show at the top dose activity change, negative = inhibition, most hits filed as inhibitors. hit rate 2.3% among 330,000. AID 504467; note: % is set by controls: 0 for no effect and ±100 for the full control effect; nearly all actives have a fitted effect of over 55% in size
#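 Quantitative HTS, concentration-response format. 2,000 cells/well co-treated with 5-fluorouridine and compound, 16 hr in 5% CO2 at 37 °C; ONE-Glo luminescence read after 30 min.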
# ELG1 genotox = genotoxicity induction in ELG1-luciferase HEK293T cells. hit rate 1.3% among 330,000. HEK293T ELG1-luciferase reporter, luminescence, 16 h. Potency, µM (series often up to 46 µM), inactives show at the highest dose activity change, positive = activation, actives largely listed as activators; note: % of control where 0% means no effect; nearly all actives have a fitted effect of over 60% in size
#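 After overnight (16 hr) compound treatment at 37 °C, ELG1-luciferase HEK293T cells were lysed with ONE-Glo; luminescence quantified 30 min later at room temperature.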
# * marks the source's active call; other numbers are inactive results; ? = inconclusive; / = no result shown. Shown are actives, neighbours in structure and some others; about 9.2% of the full set was active somewhere. Calls come from the whole dose curve; as a rule, active = well fitted curve in the direction sought with a large enough effect; inconclusive = small, poorly fitted or top-dose-only effect, or another doubt; inactive = no such curve, though single readings can be large; an effect the other way counts as inactive or inconclusive. Potency is the fitted concentration of half-maximal effect.
SMILES,NPC1 prom act,SMN2 splice enh,Rab9 promoter act,FLuc counter,ELG1 repair inh,ELG1 genotox
Cc1csc(NC(=O)CSc2nnnn2C)n1,25%,14µM*,?,?,?,?
CC(=O)Nc1nnc(SCC(=O)N2C(C)CCCC2C)s1 (stereo not given),-2%,/,-3%,0%,10%,5%
COc1ccccc1N(Cc1ccccc1)S(=O)(=O)c1cccc(C(=O)O)c1,1%,5µM*,0%,0%,2%,1%
O=C(NC1CCCCC1)c1cccc(N2C(=O)CCC2=O)c1,0%,/,2%,1%,14%,-1%
CN(C)C(/C=C/Nc1cccc([N+](=O)[O-])c1)=C(C#N)C#N,2%,5%,12%,-2%,-7%,2%
COc1ccccc1C(=O)CSc1nccn1C,23%,/,27%,?,?,9%
CC(C)(C)c1nnc(NC(=O)c2cccs2)s1,2.8µM*,/,2.8µM*,11µM*,?,?
COc1cc(C(=O)Nc2nonc2-c2ccc(Cl)cc2)cc(OC)c1OC,/,2%,/,?,/,/
Cc1ccc2nc(-c3ccc(NC(=O)CSc4nc(N)cc(=O)[nH]4)cc3)sc2c1,2.8µM*,/,2.8µM*,3.4µM*,?,?
O=C(Nc1ccc(N2CCOCC2)cc1)c1ccc2ncsc2c1,/,/,/,/,?,19%
CCn1ccnc1CNC(=O)c1ccc2oc(CCCc3ccccc3)nc2c1,19%,/,18%,-10%,0%,-1%
O=C(NNC(=O)c1ccc(NC(=O)c2ccccc2)cc1)Nc1ccccc1,-1%,-1%,-4%,-12%,?,18%
COc1ccc(-c2cc(C(=O)N3CCN(c4ccccn4)CC3)c3ccccc3n2)cc1,?,/,2.8µM*,0.67µM*,?,-1%
CCOC(=O)[C@H]1[C@H]2COc3cc(OC)ccc3[C@@H]2N2C(=O)[C@@H](CO)NC(=O)[C@@]12C,/,/,/,/,20%,0%
CC(C)(C)OC(=O)C[C@@H]1C/C=C\C[C@@H](CC(=O)N[C@@H](CO)Cc2ccccc2)C(=O)NC[C@@H](c2ccccc2)OC1=O,/,/,/,/,7.3µM*,-5%
CC1=C(c2ccc(C)c(C)c2)S(=O)(=O)N(Cc2ccc(C(=O)NCc3cccc(C)c3)cc2)C1=O,/,3%,/,-2%,/,/
COc1ccc(N=Cc2c(O)cc(C)oc2=O)cc1,-6%,2%,1%,12µM*,-2%,6%
Cc1ccccc1N=C/C=C1/C=C(c2ccccc2)OC(C)(C)O1,-2%,-4%,-3%,-11%,13µM*,-7%
CCCCCOc1ccc(C(=O)N(Cc2ccccc2)C2CCS(=O)(=O)C2)cc1 (stereo not given),/,/,/,-1%,/,/
Cc1ccc(-c2nnc(SCc3ccccc3F)o2)cc1,0.79µM*,11µM*,0.89µM*,?,?,8.2µM*
CCCCn1c(=O)c2oc3ccccc3c2n(Cc2cccc(C)c2)c1=O,/,/,/,5%,/,/
CCOC(=O)C(=CNc1cc(Cl)c(-c2ccco2)c(Cl)c1)C(=O)OCC,-2%,/,-2%,?,21µM*,-5%
COc1cccc(C(=O)Nc2cccc3ccccc23)c1OC,19%,/,26%,?,?,2%
COc1cc(/C=C2\C(=O)N(c3ccc(NC(C)=O)cc3)N=C2c2ccccc2)ccc1O,-1%,5%,-6%,17µM*,12%,6%
Cc1ccccc1OCc1nc2c3cnn(C)c3ncn2n1,4µM*,?,2.8µM*,?,?,5.8µM*
COc1cccc(/C=N/NC(=S)Nc2cccc(C(=O)O)c2)c1O,-3%,16µM*,-6%,0.19µM*,?,2%
CCc1nc2ccc(C(=O)O)cc2nc1CC,?,-27%,?,24µM*,?,?
COc1ccc(S(=O)(=O)N2CCc3ccccc32)cc1C(=O)Nc1ccc(C(N)=O)cc1,1%,/,-7%,-2%,?,0%

# High-throughput results as filed in PubChem.
